# According to PubChem BioAssay (NCI):
# About 83,000 compounds went through this panel and 20% of them were active in at least one assay; those are over-represented in the sample as a whole.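 Plates (96-well) were seeded with cells, treated with compound at one concentration, and incubated for 48 hours before percent growth was determined.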 The source made the active and inactive calls. Rule for the calls: active = growth percent below 10; inactive = the rest.
# How the values were obtained:
# Assay in all cases: NCI-60 one-dose screen, 48 h (100 = growth as untreated, 0 = no growth, -100 = all killed)
# NCI-H23 lung = details: 10 µM unless noted
# NCI-H226 lung = details: 10 µM unless noted
# NCI-H322M lung = details: 10 µM unless noted
# NCI-H460 lung = details: 10 µM unless noted
# HOP-92 NSCLC = details: 10 µM
# NCI-H522 lung = details: 10 µM
# A549/ATCC NSCLC = details: 10 µM unless noted
# 786-0 renal = details: 10 µM unless noted
# COLO 205 colon = details: 10 µM unless noted
Structure (SMILES),growth (NCI-H23 lung),growth (NCI-H226 lung),growth (NCI-H322M lung),growth (NCI-H460 lung),growth (HOP-92 NSCLC),growth (NCI-H522 lung),growth (A549/ATCC NSCLC),growth (786-0 renal),growth (COLO 205 colon)
O=C(/C=C/c1cccc(O)c1)c1cccc(-n2cc(-c3ccc(Cl)cc3)[nH]c2=O)c1,-19.5% (active),-48.7% (active),-0.035% (active),-4.62% (active),-35.6% (active),-48.6% (active),28.3% (inactive),-74.7% (active),42.1% (inactive)
COc1ccc(C2=C/C(=C\c3ccc(Cl)cc3)C(=O)NN2C(=S)NN)cc1,92.5% (inactive),87.6% (inactive),102% (inactive),102% (inactive),74% (inactive),83.9% (inactive),101% (inactive),104% (inactive),114% (inactive)
O=C(O)/C(Br)=C/c1c[nH]c2ccc(Br)cc12,99.6% (inactive),108% (inactive),116% (inactive),122% (inactive),174% (inactive),110% (inactive),117% (inactive),101% (inactive),156% (inactive)
CC[C@H](Nc1ncnc2nc[nH]c12)c1nc2cccc(NCc3ccc(C(=O)NO)o3)c2c(=O)n1-c1ccccc1,98.1% (inactive),109% (inactive),97.4% (inactive),111% (inactive),82.6% (inactive),76.7% (inactive),102% (inactive),94.1% (inactive),115% (inactive)
Cc1ccc([C@@H]2C[C@H](O)Cc3ccccc3N2)s1,90.7% (inactive),124% (inactive),110% (inactive),101% (inactive),78.8% (inactive),117% (inactive),104% (inactive),114% (inactive),98.8% (inactive)
COc1cc(-c2c3c(cn2CCN2CCCCC2)-c2oncc2CC3)cc(OC)c1OC,98.6% (inactive),90.2% (inactive),110% (inactive),101% (inactive),81.8% (inactive),90.9% (inactive),101% (inactive),105% (inactive),103% (inactive)
COc1cc(NC(C)CCCN)c2nccc(C)c2c1OC (stereo unspecified),51.8% (inactive),97.2% (inactive),103% (inactive),109% (inactive),47.9% (inactive),31.6% (inactive),144% (inactive),98.8% (inactive),50.6% (inactive)
CC(=O)Nc1nc(C)c(C(=O)N/N=C/N2CCOCC2)s1,106% (inactive),99.8% (inactive),115% (inactive),113% (inactive),48.4% (inactive),25.3% (inactive),111% (inactive),77.1% (inactive),127% (inactive)
Cc1c(CN(C)C)cc(C(C)C)cc1C(C)C,102% (inactive),93.5% (inactive),129% (inactive),111% (inactive),129% (inactive),85% (inactive),101% (inactive),103% (inactive),131% (inactive)
c1ccc2[nH]c(-c3ccc(OCCCCCOc4ccc(-c5nc6ccccc6[nH]5)cc4)cc3)nc2c1,40.9% (inactive),103% (inactive),72.7% (inactive),-19.8% (active),-75% (active),30.9% (inactive),12.7% (inactive),14.7% (inactive),121% (inactive)
COc1cc(CCNc2cnc3cc(N)cc(N)c3n2)cc(OC)c1,107% (inactive),99.4% (inactive),102% (inactive),120% (inactive),154% (inactive),98.2% (inactive),112% (inactive),101% (inactive),136% (inactive)
COc1ccc(-c2nc(Nc3nc4ccccc4[nH]3)nc(N)c2C#N)cc1,100% (inactive),85.4% (inactive),111% (inactive),109% (inactive),88.6% (inactive),92.5% (inactive),106% (inactive),102% (inactive),81.4% (inactive)
O=C(/C=C/c1c[nH]c2ccccc12)c1cc2ccccc2o1,97.2% (inactive),100% (inactive),99.7% (inactive),107% (inactive),83.2% (inactive),79.8% (inactive),89.5% (inactive),86.6% (inactive),130% (inactive)
N=C(N)N=Nc1ccc(NN=C(N)N)c2ccccc12,106% (inactive),117% (inactive),97% (inactive),108% (inactive),93.7% (inactive),87.1% (inactive),97.8% (inactive),95.3% (inactive),111% (inactive)
CCCCN(CCCC)CC(O)CN(CC)CC (stereo unspecified),99.6% (inactive),96.3% (inactive),97.6% (inactive),114% (inactive),93.4% (inactive),95.3% (inactive),99% (inactive),104% (inactive),99.3% (inactive)
CCOc1ccccc1/C=N\N=C(N/N=C/c1ccccc1OCC)N/N=C/c1ccccc1OCC,18.8% (inactive),20.3% (inactive),11.3% (inactive),1.36% (active),-21.1% (active),1.5% (active),9.6% (active),22.9% (inactive),-38.9% (active)
CCCC(CCC)Oc1ccc(CCCC2=C(O)c3ccccc3C(=O)C2=O)cc1,26.9% (inactive),32.6% (inactive),-1.08% (active),9.9% (active),28.1% (inactive),30.2% (inactive),32.1% (inactive),42.2% (inactive),43.9% (inactive)
COc1ccc(Cn2cc3c(c2)-c2oncc2CC3)cc1OC,16.9% (inactive),31.4% (inactive),22.9% (inactive),1.13% (active),84.4% (inactive),20.5% (inactive),25.9% (inactive),22% (inactive),-18.2% (active)
Brc1c(-c2ccncc2)nc2n1CCS2,113% (inactive),93.4% (inactive),107% (inactive),103% (inactive),73.9% (inactive),76.5% (inactive),94.1% (inactive),26.3% (inactive),120% (inactive)
COc1ccc2sc(-n3nc4nc5n(c(=O)c4c3N)-c3ccccc3Sc3ccccc3-5)nc2c1,79.2% (inactive),81.4% (inactive),75.4% (inactive),84.9% (inactive),74.1% (inactive),75.6% (inactive),68% (inactive),91.2% (inactive),64.7% (inactive)
COc1cc(NC(C)CCCN)c2nc(C)ccc2c1OC (stereo unspecified),90.9% (inactive),102% (inactive),96.9% (inactive),109% (inactive),55.5% (inactive),101% (inactive),147% (inactive),98.3% (inactive),60.5% (inactive)
Cc1nn(-c2ccccc2)c(N)c1N=C1NC(=O)/C(=C/c2ccc(Cl)cc2)S1,78.2% (inactive),83.5% (inactive),81.8% (inactive),92.6% (inactive),79.9% (inactive),87.1% (inactive),80.6% (inactive),94.7% (inactive),88.4% (inactive)
Oc1ccccc1/C=N/N=C\c1ccccc1Cl,88.3% (inactive),76.8% (inactive),97.6% (inactive),99% (inactive),77.5% (inactive),92.3% (inactive),101% (inactive),100% (inactive),109% (inactive)
COc1ccc2nc3cc(Cl)ccc3c(NCCCNC(C)=O)c2c1,37% (inactive),34.1% (inactive),34.4% (inactive),7.26% (active),50.4% (inactive),52.5% (inactive),23.9% (inactive),48.9% (inactive),23.7% (inactive)
COc1cc(-c2nc3c(c(C)nc4c3nnn4-c3ccccc3)c(=O)o2)cc(OC)c1OC,115% (inactive),104% (inactive),104% (inactive),115% (inactive),103% (inactive),103% (inactive),112% (inactive),104% (inactive),113% (inactive)
COc1ccc(-c2cc(C#N)c(NNC(C)=O)[nH]2)cc1,91.4% (inactive),104% (inactive),117% (inactive),128% (inactive),178% (inactive),107% (inactive),115% (inactive),95.3% (inactive),129% (inactive)
Oc1ccc(CN(Cc2ccc(C(F)(F)F)cc2)Cc2ccc(O)c3ncccc23)c2cccnc12,17.4% (inactive),18.3% (inactive),31.5% (inactive),1.74% (active),-3.41% (active),3.25% (active),1.19% (active),11.4% (inactive),19.6% (inactive)
C=CCSc1nnc(COc2ccc3c(C)c(Cc4ccccc4)c(=O)oc3c2C)o1,102% (inactive),95% (inactive),99.2% (inactive),103% (inactive),100% (inactive),81.8% (inactive),101% (inactive),102% (inactive),117% (inactive)
CCOC(=O)C1=C(C(F)(F)F)NC(=S)NC1CN1C(=O)c2ccccc2C1=O (stereo unspecified),87.5% (inactive),116% (inactive),103% (inactive),106% (inactive),82.3% (inactive),111% (inactive),118% (inactive),99.7% (inactive),119% (inactive)
